Experimental data taken from PubChem BioAssay AID645 (SRMLSC, 2007).
Out of some 65,000 compounds screened, about 450 (0.69%) were called active. What follows is part of a selection rich in actives, with near analogues and random picks from the rest. Unmarked numbers belong to inactive results.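 How the source made its calls: active means HER2 level under 5% of the carrier-only control; inconclusive means no clear call, values can overlap the other calls; inactive means the rest.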

target: Receptor tyrosine-protein kinase erbB-2 (Homo sapiens) (UniProt P04626); experiment: inhibitors of Her2 protein expression, primary screen, SKBR-3 cells, AlphaScreen, 66K library (AID 645); conditions: SKBR-3 HER2 protein level, 18-24 h, at 10 µM, stronger effect = lower value;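 further: 100% = DMSO carrier and 0% = 500 nM PU-H71 HSP90 inhibitor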
Sequence (P04626 whole entry, looked up): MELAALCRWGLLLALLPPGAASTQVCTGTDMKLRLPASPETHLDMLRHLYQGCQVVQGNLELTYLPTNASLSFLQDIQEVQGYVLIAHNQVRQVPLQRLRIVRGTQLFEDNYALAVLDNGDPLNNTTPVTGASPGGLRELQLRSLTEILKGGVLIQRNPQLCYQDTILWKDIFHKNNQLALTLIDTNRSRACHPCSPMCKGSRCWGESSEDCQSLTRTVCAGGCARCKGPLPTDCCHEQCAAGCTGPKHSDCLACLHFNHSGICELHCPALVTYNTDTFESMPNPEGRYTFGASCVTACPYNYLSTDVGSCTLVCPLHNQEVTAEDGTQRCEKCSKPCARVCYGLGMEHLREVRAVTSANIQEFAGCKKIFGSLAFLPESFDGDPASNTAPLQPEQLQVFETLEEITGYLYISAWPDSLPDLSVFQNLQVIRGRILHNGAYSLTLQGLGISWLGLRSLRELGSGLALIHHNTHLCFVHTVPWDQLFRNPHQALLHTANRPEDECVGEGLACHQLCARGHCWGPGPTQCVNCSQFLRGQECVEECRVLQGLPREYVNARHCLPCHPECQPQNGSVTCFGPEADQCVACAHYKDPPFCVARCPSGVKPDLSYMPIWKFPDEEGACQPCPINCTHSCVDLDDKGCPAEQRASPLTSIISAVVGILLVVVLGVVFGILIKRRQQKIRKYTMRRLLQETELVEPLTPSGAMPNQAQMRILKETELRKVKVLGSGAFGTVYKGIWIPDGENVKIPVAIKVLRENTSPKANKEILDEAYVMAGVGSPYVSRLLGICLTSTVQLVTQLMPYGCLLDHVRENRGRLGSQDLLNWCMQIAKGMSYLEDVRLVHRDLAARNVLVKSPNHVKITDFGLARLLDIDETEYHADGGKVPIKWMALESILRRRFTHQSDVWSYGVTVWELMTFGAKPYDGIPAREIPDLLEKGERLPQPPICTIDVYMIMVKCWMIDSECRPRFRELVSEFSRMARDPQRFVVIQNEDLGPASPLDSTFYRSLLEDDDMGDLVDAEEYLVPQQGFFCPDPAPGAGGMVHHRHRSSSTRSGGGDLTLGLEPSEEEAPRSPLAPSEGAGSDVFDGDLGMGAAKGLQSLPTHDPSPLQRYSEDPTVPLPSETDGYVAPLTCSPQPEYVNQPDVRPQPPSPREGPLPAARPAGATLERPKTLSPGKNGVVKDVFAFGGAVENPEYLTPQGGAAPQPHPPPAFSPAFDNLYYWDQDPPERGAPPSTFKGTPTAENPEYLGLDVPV

| Compound | HER2 level % of control |
| --- | --- |
| CCCCN(CC)CCCNC(=O)CS(=O)(=O)Cc1nc(-c2cccc(OC)c2)oc1C | 80.5% |
| Cn1c(=O)c2c(nc(N3CCCCCC3)n2CC(O)COc2ccc(Cl)cc2)n(C)c1=O (centres undefined) | 89% |
| COc1ccc(C2C(C#N)=C(N)Oc3n[nH]c(C)c32)cc1CN1CCN(c2ccc(F)cc2)CC1 (centres undefined) | 117% |
| COc1ccc(CN2CN(C(C)C)CSC2=S)cc1 | 10.7% |
| COc1ccccc1NC(=O)C1=C(C)NC2=C(C(=O)CCC2)C1c1ccc(C)o1 (centres undefined) | 90.6% |
| COc1ccccc1CNC(=O)CCn1c(=O)sc2ccccc21 | 92.5% |
| Brc1cnc(N2CCCC2)nc1N1CCCCC1 | 69.2% |
| O=C(CSc1nnc(Cn2cnc3ccccc32)o1)c1ccccc1 | 107% |
| COc1cc(Br)cc(/C=N/c2ncn[nH]2)c1O | 92.3% |
| OCCNCCCCOc1ccccc1F | 116% |
| CCC(C)n1[nH]c(=O)c2c(C)cc(C)nc21 (centres undefined) | 116% |
| CC(C)Oc1ccc(C2NC(=O)NC2=O)cc1 (centres undefined) | 81.7% |
| COc1ccc(C(CNC(=O)c2cccnc2SC)N2CCOCC2)cc1 (centres undefined) | 106% |
| O=c1ccn(Cc2ccccc2Cl)cc1 | 93.6% |
| O=C(NCCCN1CCN(C2CCCCC2)CC1)Nc1ccccc1C(F)(F)F | 82.5% |
| Cn1c(SCC(=O)Nc2cccc(O)c2)nnc1-c1ccc(S(=O)(=O)N2CCOCC2)cc1 | 100% |
| Cc1cc(NC(=O)CCC(=O)N(c2cccc(F)c2)C(C(=O)NC2CCCC2)c2ccncc2)no1 (centres undefined) | 97% |
| O=c1[nH]c(-c2ccccc2)c(-c2ccccc2)[nH]1 | 88.4% |
| CC(NC(=O)CSc1nc2c(cc1C#N)CN(C)CC2)c1ccccc1 (centres undefined) | 110% |
| COc1ccccc1-n1nnnc1S(=O)(=O)Cc1ccc(Cl)cc1 | -1.27% (active) |
| COC(=O)c1ccc(NC(=O)c2ccco2)cc1 | 85.8% |
| COc1ccccc1-c1nnc(SCC(=O)Nc2cc(C)on2)o1 | 92.1% |
| CCC(c1nnnn1Cc1ccccc1)N(Cc1cc2cc(OC)ccc2[nH]c1=O)CC1CCCO1 (centres undefined) | 117% |

| Compound | HER2 level % of control |
| --- | --- |
| CNC(=O)c1cc2c(ccc3ccccc32)oc1=N | 74.1% |
| CCCC1CC(C)(C(=O)Cn2[nH]c(=O)ccc2=O)OC1=O (centres undefined) | 109% |
| Cc1nc2cc(S(=O)(=O)C(F)(F)F)ccc2s1 | -17.7% (active) |
| CN(C)c1nc2n(c(=O)n1)CCO2 | 93.2% |
| N#CCCn1cnc2ccccc21 | 106% |
| CC(C)CCNc1nc(N2CCCC2)c2c(c1C#N)CCN(C)C2 | -0.705% (active) |
| CC(C)C[C@H](NC(=O)[C@@H]1O[C@H]1C(=O)O)C(=O)NCCCCN=C(N)N | 100% |
| COC(=O)C1C(=O)c2c([nH]c(C(=O)OCCSC)c2C)CC1C (centres undefined) | 99.8% |
| Cc1ccc(S(=O)(=O)N2CCC(C(=O)N[C@@H](C)C(=O)NCc3ccccc3)CC2)cc1 | 102% |
| COCCNCCOCCOc1cccc(OC)c1 | 102% |
| Cc1nc(C)c2c(c1C(F)(F)F)-c1ccccc1C2(F)F | 78.7% |
| Cn1c2c(c(=O)n(C)c1=O)C1c3ccccc3OCC1C(C)(C)O2 (centres undefined) | 99.2% |
| O=C1c2oc3ccccc3c(=O)c2C(c2cccc(O)c2)N1c1ccccn1 (centres undefined) | 95% |
| CC1CC(c2ccccc2)n2nc(NC(=O)c3cccs3)nc2N1 (centres undefined) | 89% |
| O=C1c2ccccc2C(O)N1Cc1ccccc1Cl (centres undefined) | 99% |
| CCn1c(SCC(=O)NCC2CCCO2)nc2cc(S(=O)(=O)N3CCCCC3)ccc21 (centres undefined) | -27.6% (active) |
| CCn1nc(C(=O)OCC(=O)N2c3ccccc3CC2C)c2ccccc2c1=O (centres undefined) | 106% |
| O=C1CCc2cc(S(=O)(=O)N3CCC(C(=O)NCc4ccccc4Cl)CC3)ccc2N1 | 90.7% |
| CCOC(=O)N1CCN(C(=O)CN(c2ccc(C)c(C)c2)S(=O)(=O)c2ccccc2)CC1 | 224% |
| Cc1cc(=O)[nH]c(SCc2cc(Cl)ccc2OC(F)F)n1 | 103% |
| CC(=O)Nc1nc(C)c(Cc2ccccc2)c(=O)[nH]1 | 142% |
| CCc1cc2c(=O)c(-c3ccon3)c(N)oc2cc1OC | 49.1% |
| N#CC1=C(SCc2ccccc2)NC(=O)C(C#N)C12CCCC2 (centres undefined) | 88.2% |

| Compound | HER2 level % of control |
| --- | --- |
| CCn1cc(C(=O)NCC2CCCO2)c(=O)c2cc(S(=O)(=O)N3CCCCC3)ccc21 (centres undefined) | 108% |
| Cc1cc(C)c(C(=O)CN2C(=O)CCC2=O)cc1C | 93.5% |
| Cn1c(-c2ccc(F)cc2)cnc1SCC(=O)NCc1ccco1 | 85.8% |
| CC(=O)Nc1ccc(NS(=O)(=O)c2cc(C)sc2C)cc1 | -22.3% (active) |
| CCCCN(C)Cc1c(C)[nH]c2ccc(Cl)cc2c1=O | 88% |
| COc1ccccc1N1CCN(Cc2nnnn2CCc2ccccc2)CC1 | 102% |
| Nc1nonc1-c1noc(-c2ccc(Br)o2)n1 | 79.9% |
| O=C(O)C1C2C=CC(C2)C1C(=O)N1CCN(CCO)CC1 (centres undefined) | 56.8% |
| CCS(=O)(=O)NCCc1ccc(OC)c(OC)c1 | 90.2% |
| CCCN1C(=O)C(NS(=O)(=O)c2ccc(N)cc2)(C(F)(F)F)C(C(=O)OC)=C1C (centres undefined) | 126% |
| CC1CCc2c(sc3c2C2=NS(=O)(=O)CCN2C=N3)C1 (centres undefined) | 111% |
| C=CCn1c(N)c(S(=O)(=O)c2cccs2)c2nc3ccccc3nc21 | 86.9% |
| C=C(C)COc1ccc(-c2n[nH]c(C)c2-c2ccccc2)c(O)c1 | 68.6% |
| COc1ccc(N2C(=O)CN=C2Nc2cccc(C)c2C)cc1OC | 70.2% |
| COC(=O)c1ccc(NC(=O)C(C)N2C(=O)c3ccccc3C2=O)cc1 (centres undefined) | -18.9% (active) |
| c1ccc(-n2ncc(-c3nn[nH]n3)n2)cc1 | 88.5% |
| CC(C)Cn1c(N)c(C(=O)NCc2cccs2)c2nc3ccccc3nc21 | -24.2% (active) |
| CCC(c1nnnn1Cc1ccco1)N(Cc1cc2cc(OC)ccc2[nH]c1=O)C1CCCCC1 (centres undefined) | 1.98% (active) |
| CCOP1(=O)C=C(C(C)(C)C)OC1c1ccc(F)cc1 (centres undefined) | -28.1% (active) |
| Cc1sc2c(c1C)c(=O)n(-c1ccccc1)c1nncn21 | 86.7% |
| OC1CN=C2Sc3ccccc3N2C1 (centres undefined) | 119% |
| Fc1ccc2nc(-c3ccccc3)nc(SCc3nnc(-c4ccccc4)o3)c2c1 | 67.9% |
| Cc1cc(C)nc(NC(=O)C(C)N2C(=O)c3ccccc3C2=O)n1 (centres undefined) | 89.5% |
